Source: PubChem
DAX1 inh-1: NR0B1 (DAX1) inhibition | inhibition, % at 6.75 µM | 340,000 compounds, 0.99% hits | P51843 | HEK293 Gal4-DAX1 luciferase reporter, luminescence;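 active means inhibition above the mean over all tested compounds plus 3 SD, cut at about 4.2% in these data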;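 further: inhibition shows as a rise in luminescence from relieved DAX1 repression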
Target sequence (P51843 207-470 limits assumed): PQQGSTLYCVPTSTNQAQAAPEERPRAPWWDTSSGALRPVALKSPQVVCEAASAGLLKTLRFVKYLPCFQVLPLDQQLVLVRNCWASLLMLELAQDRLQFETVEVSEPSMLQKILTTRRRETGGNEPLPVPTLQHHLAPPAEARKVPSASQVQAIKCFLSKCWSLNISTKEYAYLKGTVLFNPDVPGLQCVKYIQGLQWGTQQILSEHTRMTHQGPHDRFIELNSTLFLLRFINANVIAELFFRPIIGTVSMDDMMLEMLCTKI
hcDAF12 agonist: activators of H. contortus DAF-12 nuclear receptor; HEK293 hcDAF-12 lit1-tk-luc reporter, luminescence; 0% DMSO, 100% Δ7-dafachronic acid; activation, % at 6.8 µM; 370,000 compounds, 1.4% hits; AID 652067;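 active means activation above the mean of all tested compounds plus 3 SD, cut at about 5.5% in these data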
ssDAF12 agonist: activates DAF-12 receptor from parasite S. stercoralis | HEK293 ssDAF-12/GRIP1 lit1-tk-luc reporter, luminescence; % of 3 µM dafachronic acid response | activation, % at 6.8 µM | 370,000 compounds, 1% hits;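 active means activation above the mean over all tested compounds plus 3 SD, cut at about 0.9% in these data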
DAX1 inh-2: blocks DAX1 repression of SF-1 activated StAR promoter; HEK293T StAR-luciferase reporter, SF-1/DAX-1 repression relief; inhibition, % at 6.8 µM; 370,000 compounds, 1.1% hits; AID 652010;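 active means inhibition above the mean over all tested compounds plus 3 SD, cut at about 3.6% in these data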;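 further: higher inhibition means more luminescence from relief of DAX-1 repression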
hgDAF12 agonist: agonists of H. glycines DAF-12 nuclear receptor; HEK293 GAL4-hgDAF12 UAS-luciferase reporter, agonist luminescence; normalized to butyrate control; activation, % at 6.8 µM; 370,000 compounds, 1.8% hits;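 active means activation above a cutoff set at the mean of all screened compounds plus 3 SD, cut at about 10% in these data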
Each line names hits and unclear results; the compound was inactive in the other large screens. Most compounds without a hit are left out; they make up all but 4.1% or so of the library.

Cc1nn(-c2ccc(C(F)(F)F)cn2)c(C)c1Oc1ccccc1O	none
CC(=O)N1N=C(c2ccccc2)CC1c1cccs1 (centres undefined)	none
COc1cc(/C=N/Nc2cccc3cccnc23)cc(OC)c1O	hgDAF12 agonist 13
COc1cc(C(=O)Nc2c(C(=O)O)[nH]c3ccccc23)cc(OC)c1OC	hcDAF12 agonist 6.1
CCC(C)OC(=O)c1[nH]c2c(c1C)C(=O)CC(c1ccc(N(C)C)cc1)C2 (centres undefined)	hgDAF12 agonist 11.3
CCOc1cc(/C=N/NC(=O)c2ccccn2)ccc1OC(=O)c1cccs1	none
C#CCN1CC(N(C)CCOC(=O)c2cccs2)CS1(=O)=O (centres undefined)	none (no result: DAX1 inh-1)
CC(=O)c1c(C)[nH]c(C(=O)Nc2ccc(S(=O)(=O)N(C)C)cc2)c1C	none
O=C(Nc1nc2ccc([N+](=O)[O-])cc2s1)C1CCCO1 (centres undefined)	DAX1 inh-1 5.4
Cc1ccc(C(=O)C(C)OC(=O)Cc2c[nH]c3ccccc23)cc1 (centres undefined)	ssDAF12 agonist 0.9
O=C(CSc1ccccc1F)Nc1ccc2c(c1)OCO2	hgDAF12 agonist 10.5
COc1ccc(C(C#N)=C2C=CC(=NO)C=C2)cc1	ssDAF12 agonist 1.3
O=[N+]([O-])c1ccc(Cl)c(C[n+]2cccc3ccccc32)c1	ssDAF12 agonist 1.5
CCOC(=O)C(C)On1c(-c2ccccc2)nc2ccc([N+](=O)[O-])cc21 (centres undefined)	hgDAF12 agonist 12
c1ccc(SCCOCCN2CCc3ccccc3C2)cc1	hcDAF12 agonist 6.3
COC1=CC(=O)OC(c2cccc(C#N)c2)C1 (centres undefined)	none (no result: DAX1 inh-1)
CCOC(=O)COc1c(Br)cc(/C=C2\SC(=O)N(CC(=O)N3CCCC3)C2=O)cc1OC	DAX1 inh-1 4.7
Oc1ccc2ccccc2c1C=Nc1ccc(Cl)cn1	ssDAF12 agonist 1.3
NC(=O)CSc1nnc(CNc2ccc(F)cc2)n1CC1CCCO1 (centres undefined)	none
Cc1c(N=Cc2ccc(O)c(Br)c2)cccc1[N+](=O)[O-]	hcDAF12 agonist 6.1, ssDAF12 agonist 1.1
Cc1ccc(-n2ncc3c(=O)n(CC(=O)N(C)C)cnc32)cc1C	none
O=[N+]([O-])c1ccccc1/C=C/C1Nc2cccc3cccc(c23)N1	none (no result: DAX1 inh-1)
CCOC(=O)CC[C@@H]1CC[C@]2(CCCN(S(=O)(=O)C3CCCCC3)C2)O1	none (no result: DAX1 inh-1)
CCn1c(Cc2cccs2)nnc1SCC(=O)Nc1ccc2c(c1)OCCO2	none (no result: DAX1 inh-1)
C/C(=N\NC(=O)c1ccco1)c1cc(Cl)sc1Cl	DAX1 inh-2 3.8
O=C(NC(=S)Nc1cccc([N+](=O)[O-])c1)c1ccccc1	none (no result: DAX1 inh-1)
CCN(C(=O)CSC1=Nc2ccccc2C2CC=NN12)C1CCS(=O)(=O)C1 (centres undefined)	hcDAF12 agonist 5.8
CC(C)(C)NC(=O)NC(=O)COC(=O)CNS(=O)(=O)c1ccc(Br)cc1Cl	DAX1 inh-1 5.8
CCC(=O)c1ccc(OCC(=O)Nc2nc(C)cs2)cc1	hgDAF12 agonist 12
O=C(c1ccc2c(c1)C(=O)NC2=O)c1ccc2c(c1)C(=O)NC2=O	none (no result: DAX1 inh-1)
COC(=O)[C@]12C[C@H](CC(=O)NCCc3ccccc3OC)C(=O)N(CCc3ccc(OC)c(OC)c3)C1=C[C@H](C1CCCC1)O[C@@H]2C	none (no result: DAX1 inh-1)
CC(C)N1CCN(Cc2cccn2-c2nccs2)CC1CCO (centres undefined)	none
COc1ccc(C)cc1NC(=O)Cc1csc(NC(=O)Nc2ccccc2OC)n1	none
CCOc1ccc(-n2c(SCC(=O)Nc3ccc(S(=O)(=O)Nc4cc(C)nc(C)n4)cc3)nnc2-c2ccc(C)cc2)cc1	none (no result: DAX1 inh-1)
Cc1cc(S(=O)(=O)Nc2ccc(C(=O)NCc3cccnc3)cc2)ccc1F	none
O=C(COc1ccc(Br)cc1)NCc1cn2ccccc2n1	none
O=C(CC(=O)c1ccccc1)Nc1ccc2c(c1)OCCO2	hgDAF12 agonist 11.9
CC1=C(C(=O)NCCCOC(C)C)C2(CCC(C)CC2)OC1=O (centres undefined)	ssDAF12 agonist 1.0
CC(C)C(=O)Nc1ccc2nn(-c3ccc(F)cc3)nc2c1	none (no result: hcDAF12 agonist, ssDAF12 agonist, DAX1 inh-2, hgDAF12 agonist)
COCc1nnc(NC(=O)CCc2ccc(OC)cc2)s1	none
CCN1CCN(c2ncnc3c2cnn3-c2ccc(Cl)cc2)CC1	hgDAF12 agonist 12
COC(=O)[C@]12CCCCC=C1N(Cc1ccc(OC)cc1)C(=O)[C@@H]2CC(=O)NCc1ccc(C)o1	none (no result: DAX1 inh-1)
Nc1ccc(S(N)(=O)=O)cc1	none
COC(=O)[C@]12C[C@H](CC(=O)NCc3cccs3)C(=O)N(Cc3ccco3)C1=C[C@H](C(C)(C)C)O[C@@H]2C	none (no result: DAX1 inh-1)
CCNC(=O)N(C)[C@H]1C[C@H]2c3[nH]c4c(-c5cccc(C)c5)cccc4c3CCN2C[C@H]1[C@H](C)O	none (no result: DAX1 inh-1)
COc1ccc(OCC(=O)Nc2nccs2)cc1	hcDAF12 agonist 6.1
O=C(/C=C(\Nc1ccc(F)cc1)c1ccccc1)c1ccccc1	hgDAF12 agonist 11 (no result: DAX1 inh-1)
Cn1ccsc1=NC(=O)c1cc(S(=O)(=O)N2CCOCC2)ccc1F	none
Nc1cc(Cl)nc(N/N=C/c2ccccc2[N+](=O)[O-])n1	none
COC(=O)C1CN(CCc2ccccc2)CCS(=O)(=O)N1Cc1ccc(C(F)(F)F)cc1 (centres undefined)	none (no result: DAX1 inh-1)
Cc1occc1C(=O)Nc1cc(C(F)(F)F)ccc1Cl	DAX1 inh-1 4.6
O=C(NCC1COc2ccccc2O1)c1ccc(NC(=O)c2cccc(F)c2)cc1 (centres undefined)	none (no result: DAX1 inh-1)
Cc1ccc(C)c(NC2CCCCC2NS(=O)(=O)c2ccccc2)c1 (centres undefined)	DAX1 inh-2 4.2
O=[N+]([O-])c1cccc(C=NN2CCCCCC2)c1	hgDAF12 agonist 11
COC(=O)COc1ccsc1C(=O)OC	DAX1 inh-1 4.2
NS(=O)(=O)c1ccc(CCNc2ccc(C(F)(F)F)cn2)cc1	none
NNC(=O)c1ccc(CSc2nc3ccccc3s2)cc1	hcDAF12 agonist 6.1, hgDAF12 agonist 11
CC(NC(=O)NNC(N)=S)(C(F)(F)F)C(F)(F)F	none
CCC(C)NC(=O)Cn1cc(S(=O)(=O)N2CCCC2)c(S(=O)(=O)N2CCCC2)c1 (centres undefined)	none
CCOC(=O)N1CCN(C2CCCN(C(=O)c3ccccc3N(C)C)C2)CC1 (centres undefined)	none
C/C(=C\C(=O)c1ccccc1)Nc1ccc(O)cc1	ssDAF12 agonist 1.1
COc1ccc(Cc2c(C(C)(C)C)nc3cc(C)c(Br)c(C)n23)c(C)c1	ssDAF12 agonist 1.8 (no result: DAX1 inh-1)
COc1ccc(NC(=O)CSc2nc(N)c(C#N)cc2C#N)cc1	none
COc1ccc(CSc2nnc(SCc3ccccc3)s2)cc1	none (no result: DAX1 inh-1)
Cc1cc(OCc2cc(C(=O)N(C)CCc3cnn(C)c3)no2)cc(C)c1Cl	DAX1 inh-2 4.2
CN(C)S(=O)(=O)N1CCCC(C(=O)c2ccc(-c3ccccc3)cc2)C1 (centres undefined)	DAX1 inh-1 4.3
